In PubChem BioAssay (NCI):
Compounds without any hit were thinned out: in the full panel of roughly 79,000, 15% have a hit. Active and inactive are the calls of the source. Cut-off read from the data, not from the text of the source: active = growth inhibition above about 70%; inactive = the rest.

What was measured:
[1] = NCI Yeast Anticancer Drug Screen. Data for the rad52 strain (AID 147);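 note: 0% = growth of vehicle-treated control cultures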; details: S. cerevisiae rad52 mutant growth inhibition, active compounds read high
How it was run: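 Here a repair-compromised yeast strain receives each compound; its growth is then quantified and normalised to vehicle-only controls.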

[2] = NCI Yeast Anticancer Drug Screen. Data for the wt1 strain (AID 149);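 note: 0% = growth of vehicle-treated wt1 cultures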; details: S. cerevisiae wt1 strain (SPY 50644) growth inhibition, active compounds read high
How it was run: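 Readout: yeast growth inhibition, normalised to vehicle controls, in the wt1 strain exposed to test compounds.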

[3] = NCI Yeast Anticancer Drug Screen. Data for the rad50EPP+ strain (AID 151);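 note: 0% = growth of vehicle-treated control cultures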; details: S. cerevisiae rad50 mutant strain, active compounds read high
How it was run: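 Read-out is yeast growth inhibition relative to vehicle; cells used were the rad50EPP+ strain.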

[4] = NCI Yeast Anticancer Drug Screen. Data for the mgt1 strain (AID 153); details: S. cerevisiae mgt1 mutant growth inhibition, active compounds read high
How it was run: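 Measured: inhibition of mgt1 yeast growth by compound, normalized to vehicle-treated cultures.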

[5] = NCI Yeast Anticancer Drug Screen. Data for the rad50 strain (AID 155);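 note: 0% = growth of vehicle-only cultures of the same strain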; details: S. cerevisiae rad50 strain growth inhibition, active compounds read high
How it was run: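 Compounds were tested on a yeast strain with an engineered DNA damage repair alteration; the reported value is growth inhibition normalised to vehicle treatment.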

[6] = NCI Yeast Anticancer Drug Screen. Data for the mec2-1 strain (AID 157); details: S. cerevisiae mec2-1 strain, active compounds read high
How it was run: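 Using mec2-1 yeast: add compound, measure growth, express inhibition versus vehicle-treated cultures.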

[7] = NCI Yeast Anticancer Drug Screen. Data for the rad14 strain (AID 159);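 note: 0% = growth of vehicle-treated control cultures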; details: S. cerevisiae rad14 strain growth inhibition, active compounds read high
How it was run: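 Compound-treated yeast with a defined DNA-repair lesion; growth inhibition normalised to vehicle-treated cultures.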

[8] = NCI Yeast Anticancer Drug Screen. Data for the sgs1 mgt1 strain (AID 161);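 note: 0% = growth of cultures given vehicle only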; details: S. cerevisiae sgs1 mgt1 strain, active compounds read high
How it was run: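 Percent growth inhibition was derived by comparing compound-exposed mutant yeast with vehicle-exposed cultures. The strain carries alterations in DNA damage repair.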

[9] = NCI Yeast Anticancer Drug Screen. Data for the CLN2oe strain (AID 163);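 note: 0% = growth of vehicle-only control cultures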; details: S. cerevisiae CLN2oe strain, active compounds read high
How it was run: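 Whole-cell yeast growth assay. A strain engineered for altered cell-cycle control received compound, and inhibition relative to vehicle-treated cultures was recorded.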

[10] = NCI Yeast Anticancer Drug Screen. Data for the cln2 rad14 strain (AID 165);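 note: 0% = growth equal to vehicle treated cultures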; details: S. cerevisiae cln2 rad14 strain, active compounds read high
How it was run: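 Yeast strain cln2 rad14, bearing defects in cell cycle control and DNA repair, serves as the test system; values reflect growth inhibition compared with vehicle.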

[11] = NCI Yeast Anticancer Drug Screen. Data for the bub3 strain (AID 167); details: S. cerevisiae bub3 mutant strain, active compounds read high
How it was run: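 Growth of a checkpoint-deficient yeast mutant is measured after compound exposure. Values represent inhibition relative to vehicle.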

[12] = NCI Yeast Anticancer Drug Screen. Data for the wt2 strain (AID 169);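 note: 0% = growth of vehicle-treated yeast cultures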; details: S. cerevisiae wt2 strain growth inhibition, active compounds read high
How it was run: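 Treated yeast vs. vehicle-treated yeast: growth inhibition determined.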

[13] = NCI Yeast Anticancer Drug Screen. Data for the mlh1 strain (AID 171);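 note: 0% = growth of vehicle-treated control cultures of the same strain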; details: S. cerevisiae mlh1 strain growth inhibition, active compounds read high
How it was run: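 A yeast strain with a defined genetic lesion serves as the test organism. Cultures receive compound or vehicle, and growth is measured.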

[14] = NCI Yeast Anticancer Drug Screen. Data for the sgs1 strain (AID 173);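 note: 0% = growth of vehicle-only control cultures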; details: S. cerevisiae sgs1 mutant, active compounds read high
How it was run: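 A genetically defined yeast mutant is incubated with the test compound, and its growth is compared to that of the same strain given vehicle.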

[15] = NCI Yeast Anticancer Drug Screen. Data for the mlh1 rad18 strain (AID 175); details: S. cerevisiae mlh1 rad18 strain growth inhibition, active compounds read high
How it was run: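 Steps: expose repair-defective yeast to compound; measure growth; express inhibition against vehicle-treated controls.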

[16] = NCI Yeast Anticancer Drug Screen. Data for the rad18 strain (AID 177); details: S. cerevisiae rad18 mutant growth inhibition, active compounds read high
How it was run: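 Measured value is growth inhibition of a yeast strain bearing a DNA repair alteration, referenced to vehicle-treated cells.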

[17] = at 5.0 µM (retest, dose inferred, filed as 0.5)
[18] = at 50.0 µM (retest, dose inferred, filed as 5.0)

Measured: growth inhibition

Fc1ccc(NC(=S)SCc2ccc(Cl)c(Cl)c2)cc1F
active: [1]; at 33.0 µM 89% | [1]; at 100.0 µM 98% | [2]; at 33.0 µM 99% | [2]; at 100.0 µM 98% | [3]; at 33.0 µM 98% | [3]; at 100.0 µM 98% | [4]; at 33.0 µM 97% | [4]; at 100.0 µM 98% | [5]; [18] 98% | [5]; at 50.0 µM 90.3% | [5]; at 100.0 µM 97% | [6]; [18] 98% | [6]; at 50.0 µM 93.2% | [6]; at 100.0 µM 99% | [7]; at 33.0 µM 99% | [7]; at 100.0 µM 98% | [8]; [18] 98% | [8]; at 50.0 µM 90% | [9]; at 33.0 µM 80% | [9]; at 100.0 µM 97% | [10]; [18] 97% | [10]; at 50.0 µM 90.5% | [11]; at 33.0 µM 98% | [11]; [18] 97% | [11]; at 50.0 µM 90.8% | [11]; at 100.0 µM 98% | [12]; at 33.0 µM 99% | [12]; at 100.0 µM 99% | [13]; at 33.0 µM 99% | [13]; at 100.0 µM 98% | [14]; at 33.0 µM 99% | [14]; at 100.0 µM 97% | [15]; [18] 97% | [15]; at 50.0 µM 90.6% | [16]; at 33.0 µM 98% | [16]; at 100.0 µM 98%
inactive: [1]; at 1.2 µM -6% | [1]; at 3.7 µM -8% | [1]; at 11.0 µM 17% | [2]; at 1.2 µM -4% | [2]; at 3.7 µM 12% | [2]; at 11.0 µM 33% | [3]; at 1.2 µM -2% | [3]; at 3.7 µM 25% | [3]; at 11.0 µM 60% | [4]; at 1.2 µM -3% | [4]; at 3.7 µM -4% | [4]; at 11.0 µM 0% | [5]; at 1.2 µM -15% | [5]; at 3.7 µM -9% | [5]; [17] 66% | [5]; at 11.0 µM 45% | [5]; at 33.0 µM -12% | [6]; at 1.2 µM -4% | [6]; at 3.7 µM -4% | [6]; [17] 18% | [6]; at 11.0 µM -4% | [6]; at 33.0 µM 60% | [7]; at 1.2 µM 3% | [7]; at 3.7 µM 5% | [7]; at 11.0 µM 24% | [8]; [17] 25% | [9]; at 1.2 µM -7% | [9]; at 3.7 µM -10% | [9]; at 11.0 µM -11% | [10]; [17] -2% | [11]; at 1.2 µM -2% | [11]; at 3.7 µM -4% | [11]; [17] 1% | [11]; at 11.0 µM 21% | [12]; at 1.2 µM 10% | [12]; at 3.7 µM 13% | [12]; at 11.0 µM 64% | [13]; at 1.2 µM -13% | [13]; at 3.7 µM -7% | [13]; at 11.0 µM 27% | [14]; at 1.2 µM -5% | [14]; at 3.7 µM -1% | [14]; at 11.0 µM 44% | [15]; [17] 33% | [16]; at 1.2 µM -9% | [16]; at 3.7 µM -6% | [16]; at 11.0 µM 30%

Cn1c(=O)c2ccccc2c2ccccc21
active: [1]; at 33.0 µM 88% | [1]; at 100.0 µM 96% | [3]; at 33.0 µM 87% | [3]; at 100.0 µM 91% | [5]; at 33.0 µM 91% | [5]; [18] 84% | [5]; at 50.0 µM 97% | [5]; at 100.0 µM 94% | [6]; at 50.0 µM 75.1% | [8]; at 50.0 µM 84.9% | [10]; at 50.0 µM 70.5% | [11]; at 50.0 µM 85.8% | [15]; at 50.0 µM 96.3% | [16]; at 33.0 µM 83% | [16]; at 100.0 µM 91%
inactive: [1]; at 1.2 µM -2% | [1]; at 3.7 µM 9% | [1]; at 11.0 µM 32% | [2]; at 1.2 µM -5% | [2]; at 3.7 µM -8% | [2]; at 11.0 µM -10% | [2]; at 33.0 µM 11% | [2]; at 100.0 µM 21% | [3]; at 1.2 µM 0% | [3]; at 3.7 µM 19% | [3]; at 11.0 µM 52% | [4]; at 1.2 µM -1% | [4]; at 3.7 µM -3% | [4]; at 11.0 µM -1% | [4]; at 33.0 µM 35% | [4]; at 100.0 µM 51% | [5]; at 1.2 µM -3% | [5]; at 3.7 µM 4% | [5]; [17] -132% | [5]; at 11.0 µM 41% | [6]; at 1.2 µM 0% | [6]; at 3.7 µM 0% | [6]; [17] -45% | [6]; at 11.0 µM 11% | [6]; at 33.0 µM 26% | [6]; [18] 5% | [6]; at 100.0 µM 52% | [7]; at 1.2 µM 0% | [7]; at 3.7 µM 2% | [7]; at 11.0 µM 15% | [7]; at 33.0 µM 39% | [7]; at 100.0 µM 63% | [8]; [17] -64% | [8]; [18] 35% | [9]; at 1.2 µM 1% | [9]; at 3.7 µM 0% | [9]; at 11.0 µM 7% | [9]; at 33.0 µM 22% | [9]; at 100.0 µM 51% | [10]; [17] -54% | [10]; [18] -6% | [11]; at 1.2 µM -5% | [11]; at 3.7 µM -2% | [11]; [17] -69% | [11]; at 11.0 µM 5% | [11]; at 33.0 µM 29% | [11]; [18] 5% | [11]; at 100.0 µM 51% | [12]; at 1.2 µM -1% | [12]; at 3.7 µM -1% | [12]; at 11.0 µM -2% | [12]; at 33.0 µM 21% | [12]; at 100.0 µM 50% | [13]; at 1.2 µM 8% | [13]; at 3.7 µM -5% | [13]; at 11.0 µM 4% | [13]; at 33.0 µM 46% | [13]; at 100.0 µM 59% | [14]; at 1.2 µM -2% | [14]; at 3.7 µM -1% | [14]; at 11.0 µM -2% | [14]; at 33.0 µM 43% | [14]; at 100.0 µM 66% | [15]; [17] -114% | [15]; [18] 36% | [16]; at 1.2 µM 2% | [16]; at 3.7 µM 5% | [16]; at 11.0 µM 31%
